Data: PubChem BioAssay (EPA / NIEHS)
Activity calls are given as the source filed them. How the source made its calls: active means hit-call score of the fitted dose curve at least 0.9, where 1 is the maximum; inactive means score below 0.9.

experiment: ATG_MRE_CIS: Attagene CIS-FACTORIAL HepG2 Assay for human Metal Responsive Element (MRE) (AID 2282954); details: HepG2 MRE cis-reporter transcription, Attagene multiplex; actives raise or lower the signal
Protocol: ATG_CIS is a cell-based, multiplexed-readout assay that uses HepG2, a human liver cell line, with measurements taken at 24 hours after chemical dosing in a 24-well plate.ATG_MRE_CIS is one of 52 assay component(s) measured or calculated from the ATG_CIS assay. It is designed to make measurements of mRNA induction, a form of inducible reporter, as detected with fluorescence intensity signals by Reverse transcription polymerase chain reaction (RT-PCR) and Capillary electrophoresis technology.Data from the assay component ATG_MRE_CIS was analyzed into 1 assay endpoint. This assay endpoint, ATG_MRE_CIS, was analyzed with bidirectional fitting relative to DMSO as the negative control and baseline of activity. Using a type of inducible reporter, measures of mRNA for gain or loss-of-signal activity can be used to understand the reporter gene at the transcription factor-level as they relate to the gene MTF1. Furthermore, this assay endpoint can be referred to as a primary readout, because this assay has produced multiple assay endpoints where this one serves a reporter gene function. To generalize the intended target to other relatable targets, this assay endpoint is annotated to the dna binding intended target family, where the subfamily is zinc finger.
Human liver HepG2 cells are transiently transfected with multiple reporter transcription units (MRTUs) in 6-well plates using FuGene 6 reagent (Roche; 3 ml FuGene/1 mg DNA). The MRTU constructs are regulated by a cis-regulating element (promoter). […] A major difference between the CIS and TRANS system is that in CIS activities of endogenous TFs are measured, whereas the TRANS assay evaluates changes in activities of exogenous, chimeric NR-Gal4 proteins. […] At the end of 24 hour incubation, total RNA was isolated using TriZol reagent (Invitrogen). The isolated RNA is then reverse-transcribed using oligo(dT) primer and Mo-MLV reverse transcriptase (Invitrogen) with DNAse I (Ambion) treatment for 30 min. The one-tenth of the produced cDNA was amplified by PCR using Taq DNA polymerase (Invitrogen) and two reporter sequence-specific primers. The PCR products were fluorescently labeled by primer extension with 6-arboxyfluorescein (6-FAM) 5'-labeled reporter sequence-specific primer (2 min at 95 C, 20 s at 68 C and 10 min at 72 C) and these products were digested with 5U of HpaI (New England Biolabs) for 2h at 37 C. The fragments were purified using Qiaquick PCR columns (Qiagen), analyzed on an ABI 3130xL genetic analyzer (Applied Biosystems) with peak positions identified by using a set of X-rhodamine (ROX)-labeled MapMarker1000 molecular weight standards (BioVentures). The raw capillary electrophoresis data was processed using Attagraph software (Attagene).

Compound	outcome	AC50
CC(C)=CCC/C(C)=C\CO	inactive	–
Nc1cccc(N)c1	inactive	–
CCCCC(CC)COC(=O)c1ccc(C(=O)OCC(CC)CCCC)cc1 (stereo not given)	inactive	–
Cc1c(-c2cccnc2)c2ccccc2n1CCCCC(=O)O	inactive	–
CNCc1ccc(NC(=O)c2c[nH]c3c2C(=O)CCC3)cc1	inactive	–
O=P(OC(CCl)CCl)(OC(CCl)CCl)OC(CCl)CCl	–	107 µM (active)
CC(=O)c1ccc2c(c1)[C@H](NC(=O)c1ccc(F)cc1)[C@@H](O)C(C)(C)O2	inactive	–
CC(C)(O)c1coc(S(=O)(=O)NC(=O)Nc2c3c(cc4c2CCC4)CCC3)c1	inactive	–
CC(C)CCO	inactive	–
NC(=O)NO	inactive	–
O=C(CCCCCCCCc1cccnc1)N1CCC(C=C(c2ccccc2)c2ccccc2)CC1	–	2.78 µM (active)
Nc1nc2ncc(CNc3ccc(C(=O)N[C@@H](CCC(=O)O)C(=O)O)cc3)nc2c(=O)[nH]1	inactive	–
CCOCCOCCOCCO	inactive	–
CC(C)CC(C)(O)C#CC(C)(O)CC(C)C (stereo not given)	inactive	–
O=c1n(CC2CO2)c(=O)n(CC2CO2)c(=O)n1CC1CO1 (stereo not given)	–	59 µM (active)
Cc1ccc(S(=O)(=O)O)cc1C	inactive	–
CCN(C(=O)c1cc(C)cc(OC[C@H](C)Nc2ccncc2)c1)C(C)C	inactive	–
O=c1[nH]c2ccc(S(=O)CCN3CCC(Cc4ccc(F)cc4)CC3)cc2o1 (stereo not given)	–	155 µM (active)
CCn1nc(Cc2ccccc2)cc1C1CCN(C[C@H]2C[C@H](N(C)[C@@H](C(=O)O)C(C)C)C[C@@H]2c2cccc(F)c2)CC1	inactive	–
O=C(O)CCN(C1(C(=O)NO)CCCC1)S(=O)(=O)c1ccc(Oc2ccc(F)cc2)cc1	inactive	–

Compound	outcome	AC50
CC[C@H]1CC[C@H](NCc2cc3c(cc2OC)[C@H]2C[C@H]2C(=O)N3C)[C@H](c2ccccc2)N1	–	114 µM (active)
CCNc1ccccc1	inactive	–
O=C(O)c1cccc(Oc2ccccc2)c1	inactive	–
CCc1cc(SCc2sc(-c3ccc(C(F)(F)F)cc3)nc2CN2CCN(c3ccc(OC)cc3)CC2)ccc1OCC(=O)O	–	8.53 µM (active)
O=C(OC[C@H]1O[C@@H](OC(=O)c2cc(O)c(O)c(OC(=O)c3cc(O)c(O)c(O)c3)c2)[C@H](OC(=O)c2cc(O)c(O)c(OC(=O)c3cc(O)c(O)c(O)c3)c2)[C@@H](OC(=O)c2cc(O)c(O)c(OC(=O)c3cc(O)c(O)c(O)c3)c2)[C@@H]1OC(=O)c1cc(O)c(O)c(OC(=O)c2cc(O)c(O)c(O)c2)c1)c1cc(O)c(O)c(OC(=O)c2cc(O)c(O)c(O)c2)c1	inactive	–
CCCN(C1CCN(C(=O)C2CCNCC2)CC1)[C@@H]1CCc2ccc(OC)cc2C1	inactive	–
C1=CCCC=CCCC=CCC1	inactive	–
CC[C@H](C)C(=O)O[C@H]1C[C@@H](C)C=C2C=C[C@H](C)[C@H](CC[C@@H]3C[C@@H](O)CC(=O)O3)[C@H]21	–	10.5 µM (active)
CCOC(=O)COc1ccc2c(c1)CC(NCC(O)c1cccc(Cl)c1)CC2 (stereo not given)	inactive	–
COc1ccc(-n2nc(C(F)F)cc2-c2ccc(S(C)=O)cc2)cc1 (stereo not given)	inactive	–
CC/C(=C\C(=N/O)C(N)=O)C(C)[N+](=O)[O-] (stereo not given)	inactive	–
O=C1CCC(N2C(=O)c3ccccc3C2=O)C(=O)N1 (stereo not given)	inactive	–
Oc1ccc2c(c1)-c1ccccc1C2	–	40.8 µM (active)
CNS(=O)(=O)c1cc(C(=O)N2CCC(CCN3C4CCC3CC(n3c(C)nc5ccccc53)C4)(c3cccc(F)c3)CC2)c(Cl)cc1F (stereo not given)	inactive	–
CC(C)CCCCCCCOC(=O)CCCCC(=O)OCCCCCCCC(C)C	inactive	–
Cn1cnc([N+](=O)[O-])c1Sc1ncnc2nc[nH]c12	inactive	–
CC(O)CN(CCN(CC(C)O)CC(C)O)CC(C)O (stereo not given)	inactive	–
C=CC(=C)CCC=C(C)C	inactive	–
CCCCCCCCO	inactive	–
CCOCCO	inactive	–
